# From PubChem BioAssay (EPA / NIEHS)
# Records with an inconclusive call do not appear. The source made the active and inactive calls. The calls were made as follows: active = hit-call score of the fitted dose curve at least 0.9, where 1 is the maximum; inconclusive = response in the unintended direction; inactive = score below 0.9.
# Key:
# [1] = target: Peroxisome proliferator-activated receptor gamma (Homo sapiens) (UniProt P37231); assay: NVS_NR_hPPARg: NovaScreen (NVS) Nuclear Receptor Binding Assay for human Peroxisome Proliferator-activated Receptor gamma (PPARg) (AID 2283370)
# How it was run: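 Cell-free binding to extracted PPARg protein, read by fluorescence polarization 2 h after dosing; loss of signal relative to DMSO baseline marks displacement. Primary screen in duplicate at 25 uM, actives retested in concentration series.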
# [2] = target: Estrogen receptor beta (Homo sapiens) (UniProt Q92731); assay: OT_ER_ERbERb_1440: Odyssey Thera (OT) 24-hour HEK293T Protein-Complementation Assay for Estrogen Receptor-beta/-beta Homodimer (AID 2283380);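 also: fluorescence gain from ER beta LBD homodimer complementation read by laser scanning cytometry; scored as signal increase over DMSO baseline for both agonists and antagonists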
# How it was run: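 Fluorescence increase, nuclear for agonists or whole-cell for antagonists, relative to DMSO vehicle, quantified by laser scanning cytometer after fixation and Draq5 staining. Readout from 24 h treatment of HEK293T cells carrying complementation-paired ER beta LBD (aa 310-547).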
# [3] = system: guinea pig Dopamine Transporter (DAT), gene 100714898; assay: NVS_TR_gDAT: NovaScreen (NVS) Transporter Assay for guinea pig Dopamine Transporter (DAT) (AID 2283369);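 also: active compounds lower bound radioligand signal relative to DMSO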
# How it was run: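 Guinea pig striatal membranes; radioligand displacement measured by filter-based scintillation counting 2 h after dosing. Initial duplicate screen at 25 uM, then concentration-response up to 50 uM for hits; loss of signal versus DMSO baseline.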
# [4] = target: human Dopamine Transporter (DAT), SLC6A3 (gene 6531) (UniProt Q01959); assay: NVS_TR_hDAT: NovaScreen (NVS) Transporter Assay for human Dopamine Transporter (DAT) (AID 2283374);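 also: activity means loss of bound radioligand signal relative to DMSO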
# How it was run: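 Duplicate single-point screening at 25 uM preceded concentration-series follow-up of actives. Binding was measured by competitive displacement of a radioligand from DAT protein, filter-counted by scintillation 1 h after dosing. Decrease relative to DMSO taken as activity.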
# [5] = target: human Serotonin Transporter (SERT), SLC6A4 (gene 6532) (UniProt P31645); assay: NVS_TR_hSERT: NovaScreen (NVS) Transporter Assay for human Serotonin Transporter (SERT) (AID 2283372)
# How it was run: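 Human platelet membrane preparation; displacement of radioligand from serotonin transporter measured after 1 h by filtration and scintillation counting. Single 25 uM duplicate screen, then concentration series for actives, with DMSO as negative baseline.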
# [6] = system: rat Norepinephrine Transporter (NET), gene 83511; assay: NVS_TR_rNET: NovaScreen (NVS) Transporter Assay for rat Norepinephrine Transporter (NET) (AID 2283373)
# How it was run: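 Competitive radioligand displacement at the rat NET using forebrain membrane preparations, 1 h incubation, filter-based scintillation readout. Primary testing in duplicate at a single 25 uM concentration; confirmed actives retested across concentrations.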
# [7] = target: rat Serotonin Transporter (SERT), Slc6a4 (gene 25553) (UniProt P31652); assay: NVS_TR_rSERT: NovaScreen (NVS) Transporter Assay for rat Serotonin Transporter (SERT) (AID 2283375)
# How it was run: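 Rat forebrain membranes were incubated with test chemical for 1 hour; radioligand binding to SERT was measured by filter-based scintillation counting. Primary screen ran in duplicate at 25 uM, with actives followed up in concentration series; DMSO served as negative control.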
# [8] = target: human Norepinephrine Transporter (NET), SLC6A2 (gene 6530) (UniProt P23975); assay: NVS_TR_hNET: NovaScreen (NVS) Transporter Assay for human Norepinephrine Transporter (NET) (AID 2283377);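 also: cell-free membrane protein extracted from CHO cells expressing human NET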;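 as to AC50: displacement of radioligand from human NET seen as loss of scintillation signal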
# How it was run: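 Single-concentration duplicate screen at 25 uM, then concentration-response for actives; displacement of specific radioligand from human NET in CHO membrane extracts, filter-based scintillation detection at 1 h relative to DMSO.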
# [9] = target: Agonist Androgen Response Element (ARE), AR (gene 367) (UniProt P10275); assay: OT_AR_ARELUC_AG_1440: Odyssey Thera (OT) 24-hour CHO-K1 Luciferase Assay for Agonist Androgen Response Element (ARE) (AID 2283379)
# How it was run: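 Readout: luciferase bioluminescence from CHO-K1 ARE-luc cells, measured 24 h post-dosing; agonism = increased mean luminescence vs DMSO controls, fitted in positive direction.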
# human Dopamine Transporter (DAT), SLC6A3 (gene 6531), sequence (Q01959 whole entry, looked up): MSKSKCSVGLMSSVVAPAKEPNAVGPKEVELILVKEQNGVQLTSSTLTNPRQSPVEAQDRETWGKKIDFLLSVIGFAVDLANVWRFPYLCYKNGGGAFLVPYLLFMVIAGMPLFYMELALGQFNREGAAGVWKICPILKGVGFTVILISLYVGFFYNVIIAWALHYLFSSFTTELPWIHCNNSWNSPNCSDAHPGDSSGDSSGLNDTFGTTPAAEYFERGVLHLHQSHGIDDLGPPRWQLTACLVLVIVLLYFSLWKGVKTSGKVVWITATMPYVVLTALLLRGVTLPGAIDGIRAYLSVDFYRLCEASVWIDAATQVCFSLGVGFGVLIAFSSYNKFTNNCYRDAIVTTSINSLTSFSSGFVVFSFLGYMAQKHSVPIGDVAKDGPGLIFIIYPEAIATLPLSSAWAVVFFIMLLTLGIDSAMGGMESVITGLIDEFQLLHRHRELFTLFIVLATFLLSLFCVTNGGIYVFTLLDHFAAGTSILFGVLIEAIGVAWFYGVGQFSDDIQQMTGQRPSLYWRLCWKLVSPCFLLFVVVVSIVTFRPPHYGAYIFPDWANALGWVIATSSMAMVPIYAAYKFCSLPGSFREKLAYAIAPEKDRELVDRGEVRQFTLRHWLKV
# rat Serotonin Transporter (SERT), Slc6a4 (gene 25553), sequence (P31652 whole entry, looked up): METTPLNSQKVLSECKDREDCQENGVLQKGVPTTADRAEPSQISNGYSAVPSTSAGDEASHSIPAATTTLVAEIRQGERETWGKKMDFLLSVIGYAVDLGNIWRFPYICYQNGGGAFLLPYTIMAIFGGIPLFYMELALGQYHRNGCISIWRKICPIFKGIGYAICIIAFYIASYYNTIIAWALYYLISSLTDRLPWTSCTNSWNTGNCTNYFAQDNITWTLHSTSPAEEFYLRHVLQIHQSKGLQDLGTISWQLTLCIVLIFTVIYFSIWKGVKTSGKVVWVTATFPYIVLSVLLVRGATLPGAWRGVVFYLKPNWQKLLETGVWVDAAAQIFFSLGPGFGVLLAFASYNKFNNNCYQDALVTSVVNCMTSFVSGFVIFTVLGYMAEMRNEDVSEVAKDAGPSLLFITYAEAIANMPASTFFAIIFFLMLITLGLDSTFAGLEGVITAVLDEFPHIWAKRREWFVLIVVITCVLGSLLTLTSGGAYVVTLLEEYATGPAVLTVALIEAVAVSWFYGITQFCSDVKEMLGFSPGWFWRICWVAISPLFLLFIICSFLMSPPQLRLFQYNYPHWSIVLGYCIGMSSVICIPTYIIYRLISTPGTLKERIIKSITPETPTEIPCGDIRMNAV
# Peroxisome proliferator-activated receptor gamma (Homo sapiens), sequence (P37231 whole entry, looked up): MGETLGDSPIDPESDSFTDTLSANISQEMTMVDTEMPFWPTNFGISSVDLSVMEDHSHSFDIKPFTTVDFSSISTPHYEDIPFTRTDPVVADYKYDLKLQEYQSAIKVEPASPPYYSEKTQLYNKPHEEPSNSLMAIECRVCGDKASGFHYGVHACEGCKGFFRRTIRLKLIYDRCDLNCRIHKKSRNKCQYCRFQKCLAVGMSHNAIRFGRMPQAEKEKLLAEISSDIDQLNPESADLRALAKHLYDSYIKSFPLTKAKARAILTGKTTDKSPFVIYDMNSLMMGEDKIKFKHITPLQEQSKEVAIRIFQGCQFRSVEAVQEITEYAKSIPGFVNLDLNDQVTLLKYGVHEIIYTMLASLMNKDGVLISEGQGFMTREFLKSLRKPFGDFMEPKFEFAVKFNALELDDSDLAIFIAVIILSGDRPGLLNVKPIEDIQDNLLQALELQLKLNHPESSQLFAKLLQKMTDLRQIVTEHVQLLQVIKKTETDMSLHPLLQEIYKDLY
# Estrogen receptor beta (Homo sapiens), sequence (Q92731 whole entry, looked up, the tested form may be a part): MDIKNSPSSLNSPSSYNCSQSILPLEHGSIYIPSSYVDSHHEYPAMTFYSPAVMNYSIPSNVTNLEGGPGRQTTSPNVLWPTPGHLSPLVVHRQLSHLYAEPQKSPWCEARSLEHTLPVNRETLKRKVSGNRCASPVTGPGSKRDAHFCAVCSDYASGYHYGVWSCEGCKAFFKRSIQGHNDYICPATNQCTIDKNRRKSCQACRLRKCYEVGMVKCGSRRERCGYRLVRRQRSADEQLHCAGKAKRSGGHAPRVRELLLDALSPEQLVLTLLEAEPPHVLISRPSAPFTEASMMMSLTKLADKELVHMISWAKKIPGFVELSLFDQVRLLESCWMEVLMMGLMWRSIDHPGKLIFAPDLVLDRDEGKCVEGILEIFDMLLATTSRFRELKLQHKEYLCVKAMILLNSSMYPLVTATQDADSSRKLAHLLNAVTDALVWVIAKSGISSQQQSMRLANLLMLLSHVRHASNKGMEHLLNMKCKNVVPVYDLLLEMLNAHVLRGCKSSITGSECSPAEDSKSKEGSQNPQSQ
# human Serotonin Transporter (SERT), SLC6A4 (gene 6532), sequence (P31645 whole entry, looked up): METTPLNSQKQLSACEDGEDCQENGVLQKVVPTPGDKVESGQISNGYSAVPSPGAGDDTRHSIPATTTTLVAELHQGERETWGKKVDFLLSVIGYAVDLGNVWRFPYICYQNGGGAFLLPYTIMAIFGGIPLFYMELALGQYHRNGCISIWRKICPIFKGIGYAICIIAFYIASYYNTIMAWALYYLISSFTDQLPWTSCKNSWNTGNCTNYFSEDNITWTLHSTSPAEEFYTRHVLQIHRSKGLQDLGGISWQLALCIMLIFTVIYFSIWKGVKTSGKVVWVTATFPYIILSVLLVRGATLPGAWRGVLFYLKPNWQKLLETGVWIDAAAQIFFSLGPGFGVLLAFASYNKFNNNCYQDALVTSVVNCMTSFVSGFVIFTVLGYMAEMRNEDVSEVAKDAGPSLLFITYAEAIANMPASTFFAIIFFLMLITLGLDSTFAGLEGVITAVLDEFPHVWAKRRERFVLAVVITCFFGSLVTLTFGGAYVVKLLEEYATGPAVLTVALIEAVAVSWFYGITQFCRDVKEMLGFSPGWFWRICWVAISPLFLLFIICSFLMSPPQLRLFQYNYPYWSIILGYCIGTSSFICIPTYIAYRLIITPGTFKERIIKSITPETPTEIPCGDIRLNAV
# human Norepinephrine Transporter (NET), SLC6A2 (gene 6530), sequence (P23975 whole entry, looked up): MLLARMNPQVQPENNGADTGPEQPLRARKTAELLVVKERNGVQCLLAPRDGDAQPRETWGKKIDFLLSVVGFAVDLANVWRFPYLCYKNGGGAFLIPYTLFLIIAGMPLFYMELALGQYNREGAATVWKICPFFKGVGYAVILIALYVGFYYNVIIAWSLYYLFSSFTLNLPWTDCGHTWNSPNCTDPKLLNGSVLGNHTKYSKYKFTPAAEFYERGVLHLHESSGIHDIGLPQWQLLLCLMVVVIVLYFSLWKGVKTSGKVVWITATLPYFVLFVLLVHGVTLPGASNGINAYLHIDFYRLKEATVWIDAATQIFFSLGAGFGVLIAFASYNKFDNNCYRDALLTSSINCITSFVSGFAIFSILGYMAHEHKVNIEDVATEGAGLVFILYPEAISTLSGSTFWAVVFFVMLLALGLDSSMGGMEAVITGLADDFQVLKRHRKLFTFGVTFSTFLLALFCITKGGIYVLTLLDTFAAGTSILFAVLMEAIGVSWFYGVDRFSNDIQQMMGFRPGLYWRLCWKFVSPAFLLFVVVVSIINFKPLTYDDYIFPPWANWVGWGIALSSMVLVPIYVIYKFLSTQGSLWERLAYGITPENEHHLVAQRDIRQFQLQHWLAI
# Agonist Androgen Response Element (ARE), AR (gene 367), sequence (P10275 whole entry, looked up): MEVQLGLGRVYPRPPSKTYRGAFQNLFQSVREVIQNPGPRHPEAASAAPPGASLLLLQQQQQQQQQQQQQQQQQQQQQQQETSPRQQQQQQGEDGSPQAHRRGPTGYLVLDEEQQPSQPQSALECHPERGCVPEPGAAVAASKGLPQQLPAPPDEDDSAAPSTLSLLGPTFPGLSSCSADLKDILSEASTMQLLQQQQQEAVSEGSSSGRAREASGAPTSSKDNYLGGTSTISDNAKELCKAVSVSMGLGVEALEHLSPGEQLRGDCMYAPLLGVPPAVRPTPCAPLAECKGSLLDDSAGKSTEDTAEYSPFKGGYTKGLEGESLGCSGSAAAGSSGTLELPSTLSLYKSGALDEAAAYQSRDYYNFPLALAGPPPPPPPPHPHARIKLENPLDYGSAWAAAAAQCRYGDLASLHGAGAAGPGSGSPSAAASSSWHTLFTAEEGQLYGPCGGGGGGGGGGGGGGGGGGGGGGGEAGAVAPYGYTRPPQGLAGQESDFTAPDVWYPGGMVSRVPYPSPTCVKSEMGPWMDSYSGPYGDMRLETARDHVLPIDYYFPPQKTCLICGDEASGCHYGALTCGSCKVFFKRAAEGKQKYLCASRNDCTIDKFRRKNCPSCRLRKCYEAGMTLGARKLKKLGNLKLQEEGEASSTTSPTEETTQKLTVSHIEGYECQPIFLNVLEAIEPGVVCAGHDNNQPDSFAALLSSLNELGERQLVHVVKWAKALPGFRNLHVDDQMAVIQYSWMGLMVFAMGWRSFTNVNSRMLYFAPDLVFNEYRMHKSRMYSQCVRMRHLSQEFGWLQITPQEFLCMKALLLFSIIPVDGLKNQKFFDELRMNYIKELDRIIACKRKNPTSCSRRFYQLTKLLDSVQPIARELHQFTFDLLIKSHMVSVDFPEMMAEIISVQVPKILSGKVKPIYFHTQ
structure (smiles),measurement,setting,value
C=CC(=C)CCC=C(C)C,outcome,[1],inactive
same,outcome,[2],inactive
O=C(O)CC(O)C(=O)O (stereo unspecified),AC50,[3],5.6 µM (active)
same,AC50,[4],4.96 µM (active)
same,outcome,[2],inactive
Cc1[nH]cnc1C[C@H]1CCc2c(C)c3ccccc3n2C1=O,AC50,[3],12.7 µM (active)
same,AC50,[5],8.03 µM (active)
same,AC50,[6],8.58 µM (active)
same,AC50,[4],11.6 µM (active)
same,AC50,[7],7.59 µM (active)
same,AC50,[8],7.21 µM (active)
same,outcome,[2],inactive
Nc1ccc(Nc2ccccc2)cc1,AC50,[3],25 µM (active)
same,AC50,[4],7.42 µM (active)
same,AC50,[8],6.87 µM (active)
CCOC(=O)COc1ccc2c(c1)CC(NCC(O)c1cccc(Cl)c1)CC2 (stereo unspecified),AC50,[3],10.6 µM (active)
same,outcome,[5],inactive
same,outcome,[6],inactive
same,AC50,[4],0.124 µM (active)
same,AC50,[7],4.63 µM (active)
same,AC50,[8],0.312 µM (active)
CC(C)c1cccc(C(C)C)c1N1C(=O)c2ccc(O)cc2C1=O,AC50,[1],16.1 µM (active)
CC(C)(O)c1coc(S(=O)(=O)NC(=O)Nc2c3c(cc4c2CCC4)CCC3)c1,outcome,[1],inactive
same,outcome,[2],inactive
CNCc1ccc(NC(=O)c2c[nH]c3c2C(=O)CCC3)cc1,AC50,[1],5.18 µM (active)
same,AC50,[4],13.8 µM (active)
same,AC50,[7],25 µM (active)
same,outcome,[2],inactive
O=C(NS(=O)(=O)/C=C/c1ccccc1)c1ccc(F)cc1Cl,AC50,[1],39.6 µM (active)
same,outcome,[2],inactive
CC(C)=CCCC(C)CCO (stereo unspecified),outcome,[1],inactive
same,outcome,[9],inactive
same,outcome,[2],inactive
O=C(O)c1cccc(Oc2ccccc2)c1,outcome,[1],inactive
same,outcome,[8],inactive
Cc1c(-c2cccnc2)c2ccccc2n1CCCCC(=O)O,outcome,[1],inactive
same,outcome,[2],inactive
COC(=O)c1c(Cl)c(Cl)c(C(=O)OC)c(Cl)c1Cl,outcome,[1],inactive
same,outcome,[2],inactive
CCOC(=O)c1ccc(C2CCC(NC[C@H](O)COc3ccc(O)c(NS(C)(=O)=O)c3)CC2)cc1 (stereo partly specified),AC50,[3],8.87 µM (active)
same,outcome,[1],inactive
same,AC50,[5],14.9 µM (active)
same,AC50,[6],7.29 µM (active)
same,AC50,[4],0.321 µM (active)
same,AC50,[7],1.71 µM (active)
same,AC50,[8],1.01 µM (active)
